PubChem BioAssay (EPA / NIEHS)
Values joined by “and” are separate entries in the source; they are usually repeats but may differ in a detail not shown here. Identical values can stand only once. Results filed as inconclusive are left out. More than one record can exist for a structure, and the calls need not agree. Active and inactive are the calls of the source. Rule for the calls, unless noted: active = hit-call score of the fitted dose curve at least 0.9, where 1 is the maximum; inconclusive = response in the unintended direction; inactive = score below 0.9.

Each compound was assayed against human CYP2B6, CYP2B6 (gene 1555) (UniProt P20813) (assay: NVS_ADME_hCYP2B6: NovaScreen (NVS) CYP450-related Enzyme Activity (ADME) Assay for human CYP2B6 (AID 2283101)).
human CYP2B6, CYP2B6 (gene 1555), sequence (P20813 whole entry, looked up): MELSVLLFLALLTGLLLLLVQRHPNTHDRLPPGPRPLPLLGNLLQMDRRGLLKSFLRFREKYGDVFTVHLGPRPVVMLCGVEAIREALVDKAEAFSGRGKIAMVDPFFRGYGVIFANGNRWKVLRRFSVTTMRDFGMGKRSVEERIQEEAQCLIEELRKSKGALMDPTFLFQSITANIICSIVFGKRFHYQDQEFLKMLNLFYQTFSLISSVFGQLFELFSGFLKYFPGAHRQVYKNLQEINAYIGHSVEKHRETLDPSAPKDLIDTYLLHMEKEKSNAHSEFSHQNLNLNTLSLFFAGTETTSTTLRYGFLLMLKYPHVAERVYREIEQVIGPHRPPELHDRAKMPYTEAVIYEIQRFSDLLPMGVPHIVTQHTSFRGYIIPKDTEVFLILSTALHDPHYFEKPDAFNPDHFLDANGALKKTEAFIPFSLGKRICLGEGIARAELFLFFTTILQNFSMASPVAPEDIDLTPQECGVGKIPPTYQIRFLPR
In short: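 Fluorescence-based enzyme activity of recombinant human CYP2B6, measured 1 h post-dose against acetonitrile vehicle baseline. Screened at a single concentration of 10 uM in duplicate before concentration-response follow-up.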
In the case of `CN1CSC(=S)N(C)C1`, the AC50 was 10 µM (active). In the case of `CCOC1Oc2ccc(OS(C)(=O)=O)cc2C1(C)C` (centres undefined), the AC50 was 5.43 µM (active). `COc1nn(CSP(=S)(OC)OC)c(=O)s1` was tested, and the AC50 was 0.35 µM (active). In the case of `Oc1ccc(Cl)cc1Cc1ccccc1`, the AC50 was 7.66 µM (active) [middle of 6 runs]. `CCCN(CCOc1c(Cl)cc(Cl)cc1Cl)C(=O)n1ccnc1` was tested, and the AC50 was 0.124 µM (active). In the case of `C#CCN1C(=O)COc2cc(F)c(N3C(=O)C4=C(CCCC4)C3=O)cc21`, the AC50 was 4.2 µM (active). With `COP(=S)(OC)Oc1ccc(SC)c(C)c1` the AC50 was 8.76 µM (active). `COP(=S)(OC)Oc1ccc([N+](=O)[O-])cc1` was tested, and the AC50 was 0.547 µM (active). `CC(C)(C)C(O)/C(=C\c1ccc(Cl)cc1Cl)n1cncn1` (centres undefined) was tested, and the AC50 was 0.974 µM (active). `O=S1OCC2C(CO1)C1(Cl)C(Cl)=C(Cl)C2(Cl)C1(Cl)Cl` (centres undefined) was tested, and the AC50 was 4.85 µM (active).

Each compound was assayed against human CYP1A2, CYP1A2 (gene 1544) (UniProt P05177) (assay: NVS_ADME_hCYP1A2: NovaScreen (NVS) CYP450-related Enzyme Activity (ADME) Assay for human CYP1A2 (AID 2283102);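 for AC50: fluorescence from turnover of a fluorogenic substrate by recombinant insect-cell CYP1A2; potency for inhibition since loss of fluorescence marks reduced CYP1A2 activity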).
human CYP1A2, CYP1A2 (gene 1544), sequence (P05177 whole entry, looked up): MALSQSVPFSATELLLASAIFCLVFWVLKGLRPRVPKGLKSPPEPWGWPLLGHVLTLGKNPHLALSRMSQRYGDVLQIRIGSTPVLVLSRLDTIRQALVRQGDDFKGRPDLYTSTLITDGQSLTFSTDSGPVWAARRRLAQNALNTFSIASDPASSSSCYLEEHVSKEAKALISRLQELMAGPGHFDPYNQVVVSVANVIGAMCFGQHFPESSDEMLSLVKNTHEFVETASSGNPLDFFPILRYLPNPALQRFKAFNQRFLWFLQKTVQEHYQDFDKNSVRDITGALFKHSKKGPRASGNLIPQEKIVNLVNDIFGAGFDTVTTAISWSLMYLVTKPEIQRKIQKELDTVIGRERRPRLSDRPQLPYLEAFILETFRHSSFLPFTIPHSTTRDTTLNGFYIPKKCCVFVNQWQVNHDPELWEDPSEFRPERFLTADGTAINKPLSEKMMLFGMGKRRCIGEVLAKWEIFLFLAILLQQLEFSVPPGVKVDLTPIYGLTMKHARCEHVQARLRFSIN
Method: (§1) NVS_ADME_hCYP1A2 is a biochemical, single-readout assay that uses extracted gene-proteins from insect cells in a cell-free assay. Measurements were taken 0.5 hour after chemical dosing in a 96-well plate.NVS_ADME_hCYP1A2 is one of one assay component(s) measured or calculated from the NVS_ADME_hCYP1A2 assay. It is designed to make measurements of enzyme activity, a form of enzyme reporter, as detected with fluorescence intensity signals by Fluorescence technology.Data from the assay component NVS_ADME_hCYP1A2 was analyzed into 1 assay endpoint. This assay endpoint, NVS_ADME_hCYP1A2, was analyzed in the positive analysis fitting direction relative to Acetonitrile as the negative control and baseline of activity. Using a type of enzyme reporter, loss-of-signal activity can be used to understand changes in the enzymatic activity as they relate to the gene CYP1A2. Furthermore, this assay endpoint can be referred to as a primary readout, because this assay has produced multiple assay endpoints where this one serves a enzymatic activity function. To generalize the intended target to other relatable targets, this assay endpoint is annotated to the cyp intended target family, where the subfamily is xenobiotic metabolism.
(§2) Binding assays used specific radioligands (tritiated, iodinated) with non-radioactive competitive displacement ligands in agonist or antagonist protocols (as indicated) and various reference compounds and inhibitors to titrate specific binding to receptors and transporters. Most enzyme assays (CYPs, kinases, phosphatases, proteases, HDACs) used recombinant protein and specific substrates (fluorescence mostly, some colorimetric and radioactive) and inhibitors, followed by a biochemical separation of substrate and product. All assays for the biochemical HTS were initially run in duplicate at a single concentration (10 uM for CYP450 assays and 25 uM for all others). […] Each assay was run with positive and negative controls, and concurrent controls on every plate. The follow-up (secondary) screen tested active chemical-pairs in concentration series, as well as a few additional assays not tested in the primary screen, some selected negative inactives, and several cases re-run in the concentration series for confirmatory purposes.
With `COc1nn(CSP(=S)(OC)OC)c(=O)s1` the AC50 was 3250 nM (active). `Oc1ccc(Cl)cc1Cc1ccccc1` was tested, and the outcome was “inactive”. With `CCCN(CCOc1c(Cl)cc(Cl)cc1Cl)C(=O)n1ccnc1` the AC50 was 616 nM (active). With `C#CCN1C(=O)COc2cc(F)c(N3C(=O)C4=C(CCCC4)C3=O)cc21` the outcome was “inactive”. With `O=C(Nc1ccccc1)Nc1cnns1` the AC50 was 3550 nM (active). `COP(=S)(OC)Oc1ccc(SC)c(C)c1` was tested, and the AC50 was 2760 nM (active). For `COP(=S)(OC)Oc1ccc([N+](=O)[O-])cc1`, the AC50 was 1060 nM (active). In the case of `Oc1cc(Cl)ccc1Oc1ccc(Cl)cc1Cl`, the AC50 was 9330 nM (active). In the case of `N#Cc1c(Cl)c(Cl)c(Cl)c(C#N)c1Cl`, the AC50 was 406 nM (active).

What follows are compounds tested against human CYP2C8, CYP2C8 (gene 1558) (UniProt P10632) (assay: NVS_ADME_hCYP2C8: NovaScreen (NVS) CYP450-related Enzyme Activity (ADME) Assay for human CYP2C8 (AID 2283104; active = hit-call score of the fitted dose curve at least 0.9, where 1 is the maximum; inactive = score below 0.9)).
human CYP2C8, CYP2C8 (gene 1558), sequence (P10632 whole entry, looked up): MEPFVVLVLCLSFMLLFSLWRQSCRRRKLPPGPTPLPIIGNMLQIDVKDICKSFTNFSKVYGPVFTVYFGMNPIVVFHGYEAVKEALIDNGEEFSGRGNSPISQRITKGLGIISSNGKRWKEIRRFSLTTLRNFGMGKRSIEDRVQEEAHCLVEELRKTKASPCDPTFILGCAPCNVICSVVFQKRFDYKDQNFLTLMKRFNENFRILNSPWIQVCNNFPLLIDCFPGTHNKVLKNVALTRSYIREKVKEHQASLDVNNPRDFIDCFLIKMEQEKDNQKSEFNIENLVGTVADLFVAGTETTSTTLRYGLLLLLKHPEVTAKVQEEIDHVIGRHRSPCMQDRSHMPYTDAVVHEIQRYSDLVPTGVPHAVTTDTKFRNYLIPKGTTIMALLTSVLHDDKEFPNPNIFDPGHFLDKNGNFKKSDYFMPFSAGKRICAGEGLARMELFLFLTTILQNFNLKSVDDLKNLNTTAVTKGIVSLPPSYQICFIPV
Method: as §1, with “NVS_ADME_hCYP2C8” for “NVS_ADME_hCYP1A2”, “gene-proteins” for “gene-proteins from insect cells”, “plate.NVS_ADME_hCYP2C8” for “plate.NVS_ADME_hCYP1A2”, “NVS_ADME_hCYP2C8,” for “NVS_ADME_hCYP1A2,”, “CYP2C8.” for “CYP1A2.”
(§3) Binding assays used specific radioligands (tritiated, iodinated) with non-radioactive competitive displacement ligands in agonist or antagonist protocols (as indicated) and various reference compounds and inhibitors to titrate specific binding to receptors and transporters. Most enzyme assays (CYPs, kinases, phosphatases, proteases, HDACs) used recombinant protein and specific substrates (fluorescence mostly, some colorimetric and radioactive) and inhibitors, followed by a biochemical separation of substrate and product. All assays for the biochemical HTS were initially run in duplicate at a single concentration (10 uM for CYP450 assays and 25 uM for all others). Assay-chemical combinations meeting a pre-defined threshold (e.g., 30% inhibition and other criteria defined below) were then run in singleton concentration-response format with maximum concentration of 20 uM for CYPs and 50 uM for all others. Each assay was run with positive and negative controls, and concurrent controls on every plate. The follow-up (secondary) screen tested active chemical-pairs in concentration series, as well as a few additional assays not tested in the primary screen, some selected negative inactives, and several cases re-run in the concentration series for confirmatory purposes.
With `O=C1c2ccccc2C(=O)N1SC(Cl)(Cl)Cl` the AC50 was 245 nM (active). In the case of `O=S(=O)(O)C(F)(F)C(F)(F)C(F)(F)C(F)(F)C(F)(F)C(F)(F)C(F)(F)C(F)(F)F`, the AC50 was 4040 nM (active). In the case of `CCCN(CCOc1c(Cl)cc(Cl)cc1Cl)C(=O)n1ccnc1`, the AC50 was 1850 nM (active). In the case of `O=C(NC(=O)c1c(F)cccc1F)Nc1ccc(OC(F)(F)C(F)OC(F)(F)F)c(Cl)c1` (centres undefined), the outcome was “inactive”. In the case of `CC[C@H](C)[C@H]1O[C@]2(C=C[C@@H]1C)C[C@@H]1C[C@@H](C/C=C(\C)[C@@H](O[C@H]3C[C@H](OC)[C@@H](O[C@H]4C[C@H](OC)[C@@H](O)[C@H](C)O4)[C@H](C)O3)[C@@H](C)/C=C/C=C3\CO[C@@H]4[C@H](O)C(C)=C[C@@H](C(=O)O1)[C@]34O)O2` (tested in a mixture with another compound), the AC50 was 2790 nM (active). For `Oc1cc(Cl)ccc1Oc1ccc(Cl)cc1Cl`, the AC50 was 4510 nM (active). `N#Cc1c(Cl)c(Cl)c(Cl)c(C#N)c1Cl` was tested, and the AC50 was 213 nM (active). `O=C(O)C(F)(F)C(F)(F)C(F)(F)C(F)(F)C(F)(F)C(F)(F)C(F)(F)F` was tested, and the outcome was “inactive”.

The compounds below were run against human CYP2J2, CYP2J2 (gene 1573) (UniProt P51589) (assay: NVS_ADME_hCYP2J2: NovaScreen (NVS) CYP450-related Enzyme Activity (ADME) Assay for human CYP2J2 (AID 2283106)).
human CYP2J2, CYP2J2 (gene 1573), sequence (P51589 whole entry, looked up): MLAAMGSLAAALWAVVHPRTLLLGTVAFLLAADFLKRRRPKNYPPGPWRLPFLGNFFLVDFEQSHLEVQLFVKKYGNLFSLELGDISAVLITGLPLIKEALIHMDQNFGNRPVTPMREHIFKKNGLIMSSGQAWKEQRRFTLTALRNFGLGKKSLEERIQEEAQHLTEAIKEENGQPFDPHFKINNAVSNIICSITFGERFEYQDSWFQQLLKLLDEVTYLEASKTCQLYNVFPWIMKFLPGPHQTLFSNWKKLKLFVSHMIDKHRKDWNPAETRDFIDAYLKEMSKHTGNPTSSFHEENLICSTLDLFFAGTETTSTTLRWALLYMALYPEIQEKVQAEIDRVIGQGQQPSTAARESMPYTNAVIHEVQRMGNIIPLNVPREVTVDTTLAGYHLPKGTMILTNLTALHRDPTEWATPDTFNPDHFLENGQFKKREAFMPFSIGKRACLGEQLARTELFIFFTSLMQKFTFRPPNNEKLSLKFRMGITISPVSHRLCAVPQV
Method: as §1, with “NVS_ADME_hCYP2J2” for “NVS_ADME_hCYP1A2”, “gene-proteins” for “gene-proteins from insect cells”, “1” for “0.5”, “plate.NVS_ADME_hCYP2J2” for “plate.NVS_ADME_hCYP1A2”, “NVS_ADME_hCYP2J2,” for “NVS_ADME_hCYP1A2,”, “CYP2J2.” for “CYP1A2.”
as §3
In the case of `COc1nn(CSP(=S)(OC)OC)c(=O)s1`, the AC50 was 2060 nM (active). `CCCN(CCOc1c(Cl)cc(Cl)cc1Cl)C(=O)n1ccnc1` was tested, and the AC50 was 94 nM (active). In the case of `C#CCN1C(=O)COc2cc(F)c(N3C(=O)C4=C(CCCC4)C3=O)cc21`, the AC50 was 2500 nM (active). For `CC[C@H](C)[C@H]1O[C@]2(C=C[C@@H]1C)C[C@@H]1C[C@@H](C/C=C(\C)[C@@H](O[C@H]3C[C@H](OC)[C@@H](O[C@H]4C[C@H](OC)[C@@H](O)[C@H](C)O4)[C@H](C)O3)[C@@H](C)/C=C/C=C3\CO[C@@H]4[C@H](O)C(C)=C[C@@H](C(=O)O1)[C@]34O)O2` (tested in a mixture with another compound), the AC50 was 5470 nM (active). In the case of `O=C(Nc1ccccc1)Nc1cnns1`, the outcome was “inactive”. `COP(=S)(OC)Oc1ccc(SC)c(C)c1` was tested, and the AC50 was 1060 nM (active). For `COP(=S)(OC)Oc1ccc([N+](=O)[O-])cc1`, the AC50 was 2250 nM (active). `CC(C)(C)C(O)/C(=C\c1ccc(Cl)cc1Cl)n1cncn1` (centres undefined) was tested, and the AC50 was 2210 nM (active).

Each compound was assayed against human CYP2D6, CYP2D6 (gene 1565) (UniProt P10635) (assay: NVS_ADME_hCYP2D6: NovaScreen (NVS) CYP450-related Enzyme Activity (ADME) Assay for human CYP2D6 (AID 2283107)).
human CYP2D6, CYP2D6 (gene 1565), sequence (P10635 whole entry, looked up): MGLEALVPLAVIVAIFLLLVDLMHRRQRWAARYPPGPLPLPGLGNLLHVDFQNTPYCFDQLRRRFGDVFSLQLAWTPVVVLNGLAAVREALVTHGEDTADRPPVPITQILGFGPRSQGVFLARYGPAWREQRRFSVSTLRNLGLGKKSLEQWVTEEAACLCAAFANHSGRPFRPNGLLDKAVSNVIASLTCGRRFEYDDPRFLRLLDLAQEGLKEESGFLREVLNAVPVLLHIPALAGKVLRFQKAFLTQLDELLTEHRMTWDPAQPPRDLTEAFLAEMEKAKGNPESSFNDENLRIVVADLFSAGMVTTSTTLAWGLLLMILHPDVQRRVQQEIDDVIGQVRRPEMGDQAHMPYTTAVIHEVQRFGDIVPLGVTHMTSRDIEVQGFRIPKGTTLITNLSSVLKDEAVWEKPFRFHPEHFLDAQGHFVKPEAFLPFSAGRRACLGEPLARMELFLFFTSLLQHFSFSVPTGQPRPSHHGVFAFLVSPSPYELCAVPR
Method: as §1, with “NVS_ADME_hCYP2D6” for “NVS_ADME_hCYP1A2”, “1” for “0.5”, “plate.NVS_ADME_hCYP2D6” for “plate.NVS_ADME_hCYP1A2”, “NVS_ADME_hCYP2D6,” for “NVS_ADME_hCYP1A2,”, “CYP2D6.” for “CYP1A2.”
as §2
In the case of `O=C1c2ccccc2C(=O)N1SC(Cl)(Cl)Cl`, the outcome was “inactive”. In the case of `CNC(=O)CSP(=S)(OC)OC`, the outcome was “inactive”. `COc1nn(CSP(=S)(OC)OC)c(=O)s1` was tested, and the AC50 was 3830 nM (active). For `Oc1ccc(Cl)cc1Cc1ccccc1`, the AC50 was 10000 nM (active). In the case of `CCCN(CCOc1c(Cl)cc(Cl)cc1Cl)C(=O)n1ccnc1`, the AC50 was 2180 nM (active). `COC(=O)c1ccccc1S(=O)(=O)NC(=O)Nc1nc(C)nc(OC)n1` was tested, and the outcome was “inactive”. With `COP(=S)(OC)Oc1ccc([N+](=O)[O-])cc1` the AC50 was 4790 nM (active). With `[2H]C1([2H])[n+]2ccccc2-c2cccc[n+]2C1([2H])[2H]` the AC50 was 2030 nM (active).

These compounds were tested against human CYP2C9, CYP2C9 (gene 1559) (UniProt P11712) (assay: NVS_ADME_hCYP2C9: NovaScreen (NVS) CYP450-related Enzyme Activity (ADME) Assay for human CYP2C9 (AID 2283108)).
human CYP2C9, CYP2C9 (gene 1559), sequence (P11712 whole entry, looked up): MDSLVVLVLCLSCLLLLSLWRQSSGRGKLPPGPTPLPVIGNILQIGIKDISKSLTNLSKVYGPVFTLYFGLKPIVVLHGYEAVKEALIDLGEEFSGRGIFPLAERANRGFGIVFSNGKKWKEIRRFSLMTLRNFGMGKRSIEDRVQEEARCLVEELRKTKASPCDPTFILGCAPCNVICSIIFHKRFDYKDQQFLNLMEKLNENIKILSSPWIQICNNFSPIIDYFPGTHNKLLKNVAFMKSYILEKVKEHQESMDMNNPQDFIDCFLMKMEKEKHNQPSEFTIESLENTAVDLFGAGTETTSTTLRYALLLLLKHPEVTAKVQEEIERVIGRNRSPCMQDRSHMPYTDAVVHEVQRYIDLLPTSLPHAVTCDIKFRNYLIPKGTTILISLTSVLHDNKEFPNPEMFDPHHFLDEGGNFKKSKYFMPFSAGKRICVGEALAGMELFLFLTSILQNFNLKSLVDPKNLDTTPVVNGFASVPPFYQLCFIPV
In short: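 Fluorescence readout of CYP2C9 activity (SF9-expressed human enzyme) at 0.75 h. The primary screen used 10 uM in duplicate, with concentration-response follow-up for actives; acetonitrile was the negative control.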
In the case of `COc1nn(CSP(=S)(OC)OC)c(=O)s1`, the AC50 was 2.88 µM (active). In the case of `Oc1ccc(Cl)cc1Cc1ccccc1`, the AC50 was 6.54 µM (active) [middle of 7 runs]. In the case of `CCCN(CCOc1c(Cl)cc(Cl)cc1Cl)C(=O)n1ccnc1`, the AC50 was 0.578 µM (active). In the case of `COP(=S)(OC)Oc1ccc(SC)c(C)c1`, the AC50 was 5.54 µM (active). In the case of `COP(=S)(OC)Oc1ccc([N+](=O)[O-])cc1`, the AC50 was 4.05 µM (active). `CC(C)(C)C(O)/C(=C\c1ccc(Cl)cc1Cl)n1cncn1` (centres undefined) was tested, and the AC50 was 0.721 µM (active). For `CC(C)(C)C(O)C(Oc1ccc(Cl)cc1)n1cncn1` (centres undefined), the AC50 was 5.02 µM (active) and 7.84 µM (active) and the outcome was “inactive”. For `O=C(O)C(F)(F)C(F)(F)C(F)(F)C(F)(F)C(F)(F)C(F)(F)C(F)(F)F`, the AC50 was 0.237 µM (active) and the outcome was “inactive”. `CC1(C)C(C=C(Cl)Cl)C1C(=O)OC(C#N)c1ccc(F)c(Oc2ccccc2)c1` (centres undefined) was tested, and the AC50 was 10 µM (active).
